Experimental data from ChEMBL document CHEMBL1201862, “PubChem BioAssay data set” (2004).
Screen size: about 1,200 compounds; about 140 (12%) were called active. This is one part of a sample in which actives are shown more often than they occur. The calls are words filed in the database; no cut-off is given here.

Assay: restoration of mutant CFTR halide transport – FRT cells, YFP quenching, cherry-pick, dose response (AID 743402)
Assay type: functional, cell-based

AbsAC35, active:
COc1ccc(C2C3=C(COC3=O)Oc3cc4c(cc32)OCO4)cc1OC (stereo not given) 116 µM, COc1ccc(C2=Nn3c(nnc3-c3ccccc3OC)SC2)cc1OC1CCOC1 (stereo not given) 160 µM, CC(=O)Nc1ccc(S(=O)(=O)N2c3ccccc3C(C)=CC2(C)C)cc1 42.7 µM, COc1ccc(NC(=O)C(=O)NCC2CCCN2S(=O)(=O)c2cccs2)cc1 (stereo not given) 87.6 µM, N#Cc1ccc(-c2cccs2)nc1SCc1cccnc1 107 µM, CCc1ccc(OCCNc2cc(N3CCNC(C)C3)ccc2[N+](=O)[O-])cc1 (stereo not given) 58.8 µM, CC(=O)c1cccc(-c2ccnc3c2CC(C(=O)NCc2ccco2)O3)c1 (stereo not given) 40.3 µM, O=c1c(O)c(-c2cccs2)oc2ccc(Cl)cc12 30.3 µM, O=C(OCc1ccc(Br)cc1)c1cc([N+](=O)[O-])ccc1N1CCOCC1 28.4 µM, CCN(CC)CCC(=O)Nc1cccc2c1C(=O)c1ccccc1C2=O 40.8 µM
